According to PubChem BioAssay:
Active and inactive are the calls of the source.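 The calls were made as follows, unless noted: active = compound raises GLP1 secretion from the human gut endocrine cells, with no numeric limit stated; inactive = the rest.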

Tests used:
[1] = Wnt pathway potentiators raising nuclear beta-catenin – imaging, WNT3A-conditioned medium, mouse C2C12, NPC library, primary screen (AID 1117326; in the data active = nuclear beta-catenin stimulation mostly above about 4.2%, no sharp cut-off; inactive = mostly below about 10%; also: reference of the scale not given here); conditions: stronger effect = higher value
[2] = stimulators of insulin release from INS-1E, primary screen, cell-based, 5 mM glucose, NPC library (AID 1117329;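 active = compound raises insulin release from rat beta cells at 5 mM glucose, no numeric limit stated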; also: reference of the scale not given here); conditions: rat INS-1E insulin secretion, at 10 µM, stronger effect = higher value
[3] = growth inhibition of GSK3B-pretreated HCT116 cells – cell-based, CellTiter-Glo, 0.2 to 20 µM (AID 1117336;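 active = compounds lowering colon cancer cell viability after pretreatment blocking the GSK3B kinase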); conditions: HCT116 viability after GSK3B inhibitor, at 20 µM, stronger effect = higher value
[4] = inhibition of endothelial tube formation, primary screen, imaging, VEGF stimulated, CD31 staining, tube area, NPC library (AID 1117340;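 active = compound that reduces growth-factor-driven endothelial tube area in a mixed cell culture, no cutoff stated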); conditions: VEGF-stimulated ADSC/ECFC co-culture, at 10 µM, stronger effect = higher value
[5] = GLP1 release stimulators, primary, NCI-H716, NPC library (AID 1117341); conditions: NCI-H716 cells, at 10 µM, stronger effect = higher value; also: reference of the scale not given here
[6] = HCT116 colon cancer cell growth inhibition, primary screen, CellTiter-Glo luminescence, NPC library (AID 1117342;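 active = compounds that lower survival of HCT116 colon cancer cells in the luminescence readout, no numeric limit stated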); conditions: at 20 µM (top of the series)
[7] = reduced SW480 viability measured with CellTiter-Glo, NPC library, primary (AID 1117343;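 active = compounds that lower viability of the colon cancer cells in the luminescence readout, with no numeric limit stated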); conditions: CellTiter-Glo luminescence; at 20 µM (top of the series)
[8] = NPC library primary testing for decreased DLD-1 cell viability via CellTiter-Glo (AID 1117346;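 active = compounds that lower survival of DLD-1 colon cancer cells in the luminescence readout, no cutoff given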); conditions: DLD-1 viability, CellTiter-Glo luminescence; at 20 µM (top of the series)

Row | Structure (SMILES) | nuclear beta-catenin stimulation ([1]; at 10 µM) | nuclear beta-catenin stimulation ([1]; stimulation, at 2 µM) [%] | insulin secretion stimulation [2] | viability decrease [3] | tube area decrease [4] | GLP1 secretion stimulation [5] | inhibition of viability [6] | viability decrease (inhibition) [7] | viability decrease (inhibition) [8]
1 | CCCc1c2oc(C(=O)O)cc(=O)c2cc2c(=O)cc(C(=O)O)n(CC)c12 | -1.6% (inactive) | -1 | 2.6% (inactive) | 7.4% (inactive) | -19.4% (inactive) | -2.3% (inactive) | 18.2% (inactive) | 34.6% (inactive) | 15.2% (inactive)
2 | O=[N+]([O-])c1ccc(/C=N\O)o1 | 2% (inactive) | 0.4 | -3.1% (inactive) | 35.1% (inactive) | -16.1% (inactive) | 4% (inactive) | 8.8% (inactive) | 53.4% (active) | 4.47% (inactive)
3 | Nc1ncnc2c1ncn2Cc1c(F)cccc1Cl | -0.7% (inactive) | -2.1 | 4.3% (inactive) | -7.4% (inactive) | -5% (inactive) | 1.9% (inactive) | 9.7% (inactive) | -2.4% (inactive) | -2% (inactive)
4 | CCCCCCCCCCCCCCCC[N+](C)(C)CC | 13.3% (inactive) | 9.2 | 0.7% (inactive) | 99% (active) | 106% (active) | 20.2% (active) | 99.1% (active) | 102% (active) | 101% (active)
5 | COC(=O)/C=C(/C)N | 0.7% (inactive) | 2.2 | -0.8% (inactive) | 17.3% (inactive) | -6% (inactive) | 2.3% (inactive) | -17.5% (inactive) | 2.9% (inactive) | -8.3% (inactive)
6 | NS(=O)(=O)c1cc(C(=O)NN2C[C@H]3[C@H]4CCC(C4)[C@H]3C2)ccc1Cl | -1.3% (inactive) | 2.2 | -3.6% (inactive) | -4.2% (inactive) | -14.3% (inactive) | -0.6% (inactive) | 10.3% (inactive) | -2.9% (inactive) | -6.4% (inactive)
7 | Cc1oc(=O)oc1COC(=O)[C@@H]1N2C(=O)[C@@H](NC(=O)[C@H](N)c3ccccc3)[C@H]2SC1(C)C | 0.5% (inactive) | 1.3 | -1% (inactive) | -11.1% (inactive) | -10.3% (inactive) | -1.9% (inactive) | -15.2% (inactive) | 25.1% (inactive) | -14.8% (inactive)
8 | CCC(=O)Oc1ccc2c(c1)CC[C@@H]1[C@H]2CC[C@]2(C)[C@@H](OC(=O)CC)CC[C@@H]12 | -0.2% (inactive) | 0.2 | 0.1% (inactive) | 33.4% (inactive) | 28% (inactive) | 2.4% (inactive) | 42.6% (inactive) | 49.6% (inactive) | 2.6% (inactive)
9 | Cc1cn([C@H]2C[C@H](F)[C@@H](CO)O2)c(=O)[nH]c1=O | 9.9% (inactive) | 3.4 | 0.2% (inactive) | -4.5% (inactive) | 20.7% (inactive) | -4.5% (inactive) | 1.4% (inactive) | -3.5% (inactive) | -8.7% (inactive)
10 | CCn1ccc(NS(=O)(=O)c2ccc(N)cc2)nc1=O | 1.9% (inactive) | 1.4 | 3.4% (inactive) | -22.1% (inactive) | 11.6% (inactive) | 2.7% (inactive) | -54.2% (inactive) | -2.8% (inactive) | -26.4% (inactive)
11 | Cc1cc(O)c(Cl)c(C)c1Cl | 0.8% (inactive) | -0.1 | -1.8% (inactive) | -24.1% (inactive) | 7.2% (inactive) | -2% (inactive) | -6.7% (inactive) | -0.8% (inactive) | -12.3% (inactive)
12 | CCOC(=O)N1CCC(Nc2ccc(Cl)cc2N)CC1 | 5.3% (inactive) | 4.4 | 0.6% (inactive) | 0.9% (inactive) | 41.4% (active) | -4.9% (inactive) | 32.5% (inactive) | 27.8% (inactive) | -12.2% (inactive)
13 | OCC=Cc1ccccc1 | -2.6% (inactive) | -1 | 9.1% (inactive) | -8.2% (inactive) | 0.4% (inactive) | -1.9% (inactive) | -0.4% (inactive) | -0.8% (inactive) | -7.9% (inactive)
14 | COC(=O)C(CN)c1c[nH]c2ccc(OC)cc12 (centres undefined) | -2.2% (inactive) | -1 | 2.3% (inactive) | -18.2% (inactive) | 5.7% (inactive) | 7.7% (inactive) | 8.5% (inactive) | 19.4% (inactive) | 16.7% (inactive)
15 | CCC(=O)O[C@]1(C(=O)COC)[C@@H](C)C[C@H]2[C@@H]3CCC4=CC(=O)C=C[C@]4(C)C3(F)[C@@H](O)C[C@@]21C (some centres undefined) | 1.5% (inactive) | 0.5 | 1.1% (inactive) | -69.2% (inactive) | 6.6% (inactive) | -0.3% (inactive) | -4.8% (inactive) | 6% (inactive) | -2.9% (inactive)
16 | CC1CC(=O)NN=C1c1ccc(NCC(C)(C)NCC(O)COc2cc(Cl)ccc2C#N)cc1 (centres undefined) | -1.8% (inactive) | 1.1 | 31.3% (active) | -8% (inactive) | 11.2% (inactive) | 1% (inactive) | 23.2% (inactive) | 5.4% (inactive) | 15.4% (inactive)
